Records with an inconclusive call do not appear. Entries that show only a call come without a potency. Active and inactive are the calls of the source. Calls come from the whole dose curve; as a rule, active = well fitted curve in the direction sought with a large enough effect; inconclusive = small, poorly fitted or top-dose-only effect, or another doubt; inactive = no such curve, though single readings can be large; an effect the other way counts as inactive or inconclusive.

For the first experiment, the target named is Aldehyde dehydrogenase, mitochondrial (Homo sapiens) (UniProt P05091). Briefly: qHTS for Inhibitors of the Aldehyde Dehydrogenase Family (ALDH2) Primary screen (AID 2061308). Note: nearly all actives have a fitted effect of over 55% in size. The settings on record: ALDH2 enzyme inhibition qHTS, 1536-well; series mostly up to 56 µM.
Regarding `COc1cc(O)c(C(CC(=O)N2CCCC(C)C2)c2ccc3c(c2)OCO3)c(OC)c1` (stereo not drawn), the Potency result is “inactive”.

Take `Cc1cc(C)n2ncc(C(=O)Nc3ccc(C)c(C)c3)c2n1`: the Potency entry is “inactive”.

For the molecule `FC(F)(F)c1cccc(-c2nc(NCc3ccc(-c4ccnc(C(F)(F)F)c4)cc3)c3ccccc3n2)c1`, the Potency result was “inactive”.

Regarding `Cc1ccc(NS(=O)(=O)c2cc3c(cc2C)OCC(=O)N3)cc1C`, the Potency entry was “inactive”.

For `Cc1cnc(NC(=O)c2cc(S(=O)(=O)N(C)C)ccc2N2CCCC2)s1`, the Potency entry is “inactive”.

`Cc1ccc(-n2cnc3cc(C(=O)N4CCCCC4)ccc32)cc1`: the Potency entry is “inactive”.

As to `Cc1csc(CNc2ncnc3ccc(-c4ccc(C(=O)O)o4)cc23)n1`, the Potency result is “inactive”.

In the case of `O=C(Nc1ccc(S(=O)(=O)Nc2nccs2)cc1)c1ccc2ccccc2c1`, the Potency entry was “inactive”.

On to `CC(=O)/C=C/[C@H]1[C@](C)(O)[C@@H](O)[C@H](O)C2C(C)(C)CCC[C@@]21C` (stereo partly drawn), for which the Potency entry is “inactive”.

As to `CCCn1c(-c2ccc(F)cc2)nc2c(NC(C)CN(C)C)nc(C)nc21` (stereo not drawn), the Potency entry was “inactive”.

On to `Cc1cc(C)c(C)c(S(=O)(=O)N2CCN(S(=O)(=O)c3ccc4c(c3)OCCO4)CC2)c1C`, for which the Potency entry is “inactive”.

`O=C(O)c1ccc(-c2cccc(-c3nn4c(=O)cc(N5CCNCC5)nc4s3)c2)cc1`: the Potency result was “inactive”.

For `CC(C)Oc1ccc(-c2ccc(=O)n(CC(=O)NCCc3ccccc3)n2)cc1`, the Potency result is “inactive”.

For `Cc1cc(NS(=O)(=O)c2ccc(NC(=O)Cc3ccc(C)c(F)c3)cc2)no1`, the Potency result was “inactive”.

In the case of `O=C(CNC(=O)c1ccc([N+](=O)[O-])cc1)OC(C(=O)Nc1cc(C(F)(F)F)ccc1Cl)c1ccccc1` (stereo not drawn), the Potency result was “inactive”.

Turning to `O=C1CN(S(=O)(=O)c2ccc3c(c2)OCCO3)CCN1S(=O)(=O)c1c(F)cccc1F`, the Potency result is “inactive”.

As for `O=C(O)c1ccc(-c2ccc3ncnc(NCC4CCCO4)c3c2)o1` (stereo not drawn), the Potency result was “inactive”.

Take `N#Cc1nc(Nc2ccc(Br)cc2)nc(NC2CCCC2)n1`: the Potency result is “inactive”.

Turning to `C[S+](=O)([O-])c1ccc(-c2ccc(=O)n(CC(=O)NCCc3ccccc3)n2)cc1`, the Potency entry was “inactive”.

Take `Cc1ccc2nsnc2c1S(=O)(=O)Nc1cccc2cccnc12`: the Potency result was “inactive”.

For `Cc1cc(N[S+](=O)([O-])c2ccc(NC(=O)Cc3ccccc3Cl)cc2)no1`, the Potency result was “inactive”.

Take `O=[S+]([O-])(Nc1ccc(N2CCNCC2)cc1)c1ccc(NCc2ccc(Cl)cc2O)cc1`: the Potency entry is “inactive”.

Consider `O=C(CSc1nc2ccc(S(=O)(=O)N3CCOCC3)cc2[nH]1)N1CCOCC1`, for which the Potency entry was “inactive”.

Take `Cc1ccc(NC(=O)c2cnn3c(-c4ccccc4)cc(C)nc23)cc1`: the Potency result is “inactive”.

With `Cc1cc(-c2nc(Nc3ccc(F)c(F)c3)c3ccccc3n2)ccn1`, the Potency entry was “inactive”.

For the molecule `Cc1cc(C)nc(NC(=S)N2CCN(c3ccc4cnccc4c3)CC2)c1`, the Potency entry was “inactive”.

Consider `Cc1ccc(S(=O)(=O)Nc2ccc(C(=O)Nc3nc(-c4ccccc4)cs3)cc2Cl)cc1`, for which the Potency result was “inactive”.

`COc1ccc(C2Nc3ccccc3C(=O)N2Cc2cccs2)cc1COc1c(C)cc(NC(C)=O)cc1C` (stereo not drawn): the Potency entry was “inactive”.

`COc1ccc(C2=Nn3c(nnc3-c3ccc(OC)cc3OC)SC2)c(OC)c1`: the Potency result is “inactive”.

`COC(=O)c1ccc(Cn2ncc3c4sc(C)cc4n(C)c3c2=O)cc1`: the Potency result is “inactive”.

For `COc1cccc(-c2nnc3n2N=C(c2ccc(OC)cc2OC)CS3)c1`, the Potency entry was “inactive”.

For `O=C(OCC#CCSc1nnc(-c2cccc3ccccc23)o1)c1ccc(Cl)c(C(F)(F)F)c1`, the Potency entry is “inactive”.

`COc1ccc(C(=O)OCC#CCSc2nnc(-c3cccc4ccccc34)o2)cc1`: the Potency result was “inactive”.

In the case of `O=C(c1ccc[nH]1)c1cc(Cl)ccc1NC(=O)[C@@H]1CCCN1`, the Potency result was “inactive”.

With `CCOC(=O)c1ccc(-c2ccc3ncnc(NCc4ncc[nH]4)c3c2)o1`, the Potency result is “inactive”.

As to `Cc1nc(CCNc2ncnc3ccc(-c4ccc5c(c4)OCO5)cc23)cs1`, the Potency entry was “inactive”.

Consider `Fc1cccc(CNc2ncnc3ccc(-c4ccccc4Cl)cc23)c1`, for which the Potency result was “inactive”.

Regarding `FC(F)(F)c1ccc(-c2nc(NCc3ccc(-c4cccnc4)cc3)c3ccccc3n2)cc1`, the Potency result was “inactive”.

For the molecule `CSc1ccc(-c2cncc(NC(=O)c3cccs3)c2)cc1`, the Potency entry is “inactive”.

The target of another experiment is Retinaldehyde dehydrogenase 3 (Homo sapiens) (UniProt P47895). Description: qHTS for Inhibitors of the Aldehyde Dehydrogenase Family (ALDH1A3) Primary screen (AID 2061315). The settings on record: ALDH inhibition qHTS; series mostly up to 56 µM.
`COc1cc(O)c(C(CC(=O)N2CCCC(C)C2)c2ccc3c(c2)OCO3)c(OC)c1` (stereo not drawn): the Potency result is “inactive”.

Take `Cc1cc(C)n2ncc(C(=O)Nc3ccc(C)c(C)c3)c2n1`: the Potency result is “inactive”.

As for `FC(F)(F)c1cccc(-c2nc(NCc3ccc(-c4ccnc(C(F)(F)F)c4)cc3)c3ccccc3n2)c1`, the Potency entry is “inactive”.

As for `Cc1ccc(NS(=O)(=O)c2cc3c(cc2C)OCC(=O)N3)cc1C`, the Potency result was “inactive”.

Regarding `Cc1cnc(NC(=O)c2cc(S(=O)(=O)N(C)C)ccc2N2CCCC2)s1`, the Potency entry is “inactive”.

For `Cc1ccc(-n2cnc3cc(C(=O)N4CCCCC4)ccc32)cc1`, the Potency result was “inactive”.

In the case of `Cc1csc(CNc2ncnc3ccc(-c4ccc(C(=O)O)o4)cc23)n1`, the Potency result was “inactive”.

Consider `O=C(Nc1ccc(S(=O)(=O)Nc2nccs2)cc1)c1ccc2ccccc2c1`, for which the Potency result was “inactive”.

`CC(=O)/C=C/[C@H]1[C@](C)(O)[C@@H](O)[C@H](O)C2C(C)(C)CCC[C@@]21C` (stereo partly drawn): the Potency result is “inactive”.

As to `CCCn1c(-c2ccc(F)cc2)nc2c(NC(C)CN(C)C)nc(C)nc21` (stereo not drawn), the Potency result was “inactive”.

`Cc1cc(C)c(C)c(S(=O)(=O)N2CCN(S(=O)(=O)c3ccc4c(c3)OCCO4)CC2)c1C`: the Potency result was “inactive”.

With `O=C(O)c1ccc(-c2cccc(-c3nn4c(=O)cc(N5CCNCC5)nc4s3)c2)cc1`, the Potency entry was “inactive”.

Consider `CC(C)Oc1ccc(-c2ccc(=O)n(CC(=O)NCCc3ccccc3)n2)cc1`, for which the Potency entry was “inactive”.

On to `Cc1cc(NS(=O)(=O)c2ccc(NC(=O)Cc3ccc(C)c(F)c3)cc2)no1`, for which the Potency entry is “inactive”.

Take `O=C(CNC(=O)c1ccc([N+](=O)[O-])cc1)OC(C(=O)Nc1cc(C(F)(F)F)ccc1Cl)c1ccccc1` (stereo not drawn): the Potency result is “inactive”.

Turning to `O=C1CN(S(=O)(=O)c2ccc3c(c2)OCCO3)CCN1S(=O)(=O)c1c(F)cccc1F`, the Potency entry was “inactive”.

`O=C(O)c1ccc(-c2ccc3ncnc(NCC4CCCO4)c3c2)o1` (stereo not drawn): the Potency entry is “inactive”.

`N#Cc1nc(Nc2ccc(Br)cc2)nc(NC2CCCC2)n1`: the Potency entry is “inactive”.

As for `C[S+](=O)([O-])c1ccc(-c2ccc(=O)n(CC(=O)NCCc3ccccc3)n2)cc1`, the Potency result is “inactive”.

On to `Cc1ccc2nsnc2c1S(=O)(=O)Nc1cccc2cccnc12`, for which the Potency result was “inactive”.

Regarding `Cc1cc(N[S+](=O)([O-])c2ccc(NC(=O)Cc3ccccc3Cl)cc2)no1`, the Potency result was “inactive”.

Take `O=[S+]([O-])(Nc1ccc(N2CCNCC2)cc1)c1ccc(NCc2ccc(Cl)cc2O)cc1`: the Potency result is “inactive”.

Regarding `O=C(CSc1nc2ccc(S(=O)(=O)N3CCOCC3)cc2[nH]1)N1CCOCC1`, the Potency entry was “inactive”.

Take `Cc1ccc(NC(=O)c2cnn3c(-c4ccccc4)cc(C)nc23)cc1`: the Potency result is “inactive”.

On to `Cc1cc(-c2nc(Nc3ccc(F)c(F)c3)c3ccccc3n2)ccn1`, for which the Potency result was “inactive”.

Regarding `Cc1cc(C)nc(NC(=S)N2CCN(c3ccc4cnccc4c3)CC2)c1`, the Potency entry is “inactive”.

For `Cc1ccc(S(=O)(=O)Nc2ccc(C(=O)Nc3nc(-c4ccccc4)cs3)cc2Cl)cc1`, the Potency result was “inactive”.

Regarding `COc1ccc(C2Nc3ccccc3C(=O)N2Cc2cccs2)cc1COc1c(C)cc(NC(C)=O)cc1C` (stereo not drawn), the Potency entry is “inactive”.

Regarding `COc1ccc(C2=Nn3c(nnc3-c3ccc(OC)cc3OC)SC2)c(OC)c1`, the Potency entry was “inactive”.

Take `COC(=O)c1ccc(Cn2ncc3c4sc(C)cc4n(C)c3c2=O)cc1`: the Potency entry was “inactive”.

In the case of `COc1cccc(-c2nnc3n2N=C(c2ccc(OC)cc2OC)CS3)c1`, the Potency entry was “inactive”.

Turning to `O=C(OCC#CCSc1nnc(-c2cccc3ccccc23)o1)c1ccc(Cl)c(C(F)(F)F)c1`, the Potency entry is “inactive”.

Take `COc1ccc(C(=O)OCC#CCSc2nnc(-c3cccc4ccccc34)o2)cc1`: the Potency entry is “inactive”.

`O=C(c1ccc[nH]1)c1cc(Cl)ccc1NC(=O)[C@@H]1CCCN1`: the Potency entry is “inactive”.

Take `CCOC(=O)c1ccc(-c2ccc3ncnc(NCc4ncc[nH]4)c3c2)o1`: the Potency entry was “inactive”.

On to `Cc1nc(CCNc2ncnc3ccc(-c4ccc5c(c4)OCO5)cc23)cs1`, for which the Potency result was “inactive”.

Take `Fc1cccc(CNc2ncnc3ccc(-c4ccccc4Cl)cc23)c1`: the Potency entry was “inactive”.

As for `FC(F)(F)c1ccc(-c2nc(NCc3ccc(-c4cccnc4)cc3)c3ccccc3n2)cc1`, the Potency result was “inactive”.

As for `CSc1ccc(-c2cncc(NC(=O)c3cccs3)c2)cc1`, the Potency entry is “inactive”.

Values taken from PubChem BioAssay (NCATS).
